# Screening data as filed in PubChem BioAssay.
# TcdB GH inh: blocks C. difficile toxin B glycohydrolase activity; 350,000 compounds, 0.24% hits; inhibition, % at 9.99 µM; TcdB glycohydrolase enzymatic assay, plate reader; P18177; in the data active = inhibition above about 10%
# Yp Topo-I inh: inhibitors of Yersinia pestis topoisomerase I; Y. pestis Topo-I cleavage product accumulation, plate reader; 360,000 compounds, 0.064% hits; activity, % at 10 µM; in the data active = activity above about 50%, passing the limit was not always enough
# Mtb FBA inh: Mtb fructose-bisphosphate aldolase inhibition; 360,000 compounds, 2.3% hits; inhibition, % at 1 µM; AID 588726; purified M. tuberculosis FBA, fluorescence read-out;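 note: 0% = vehicle and 100% = reference inhibitor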
# Target sequence (P9WQA3 whole entry, looked up): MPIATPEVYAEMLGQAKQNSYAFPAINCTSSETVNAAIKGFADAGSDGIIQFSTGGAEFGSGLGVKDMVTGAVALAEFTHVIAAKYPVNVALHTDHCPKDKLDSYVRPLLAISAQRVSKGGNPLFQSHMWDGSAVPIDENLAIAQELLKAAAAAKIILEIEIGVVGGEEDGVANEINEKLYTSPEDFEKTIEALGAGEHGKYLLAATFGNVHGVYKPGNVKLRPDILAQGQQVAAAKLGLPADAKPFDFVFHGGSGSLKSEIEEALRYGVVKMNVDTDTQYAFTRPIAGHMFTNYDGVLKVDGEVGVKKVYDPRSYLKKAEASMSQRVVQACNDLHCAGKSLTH
# PrPC TRFRET: cell surface PrPC inhibition, primary TR-FRET screen | inhibition, % at 13.8 µM | TR-FRET read-out | P04156 | 370,000 compounds, 0.43% hits; in the data active = inhibition above about 24%; note: 0% = median of the test wells and 100% = reference compound wells
# GDH-TPI counter-1: counter-screen for M. tuberculosis FBA inhibitors: GDH-TPI coupled enzymes. GDH-TPI coupled enzyme counterscreen, NADH absorbance. inhibition, % at 4.8 µM. 360,000 compounds, 1.2% hits; in the data active = inhibition above about 30%;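 note: 0% = DMSO wells and 100% = wells lacking the enzyme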
# Mtb FBA inh conf: Mtb FBA inhibition, confirmed. shares compounds with Mtb FBA inh. purified M. tuberculosis FBA, fluorescence read-out. inhibition, % at 1 µM. 5,600 compounds, 78% hits. AID 651616;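 note: 0% = vehicle wells and 100% = reference inhibitor wells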
# GDH-TPI counter-2: GDH-TPI inhibition counter-screen for FBA inhibitors | shares compounds with Mtb FBA inh | 5,600 compounds, 81% hits | GDH-TPI coupled enzyme counterscreen, fluorescence | AID 652141 | inhibition, % at 1 µM; in the data active = inhibition above about 10%
# Active calls of the source: *; / = not tested or not shown; + = active, no number. In the library only some 3.2% were active in any assay of this set; here they are far more common. Cut-off read from the data, not from the text of the source, unless noted: active = inhibition above about 27%; inactive = the rest.
SMILES,TcdB GH inh,Yp Topo-I inh,Mtb FBA inh,PrPC TRFRET,GDH-TPI counter-1,Mtb FBA inh conf,GDH-TPI counter-2
Cn1c2ccccc2c(=O)c2ccc(C#Cc3ccccn3)cc21,-1,/,/,-2,/,/,/
CC1=C(C(=O)Nc2ccccn2)C(c2cn(C)nc2C)C2=C(CCCC2=O)N1 (stereo unspecified),-1,7,37*,-1,14,+,171*
CN(C)CCNc1oc(-c2cccc(Cl)c2)nc1C#N,/,-8,57*,-2,1,20,11*
O=C(Nc1ccc(-c2nnc(-c3ccco3)o2)cc1)C(c1ccccc1)c1ccccc1,1,-3,7,-9,19,/,/
N#Cc1nc(-c2ccco2)oc1NCCCN1CCOCC1,-1,7,56*,-5,19,+,+
CCC1(O)C(=O)OCc2c1cc1n(c2=O)Cc2cc3cc(O)ccc3nc2-1 (stereo unspecified),0,-8,29*,-16,27,133*,120*
Cc1noc(C)c1NC(=O)N(C)C[C@@H]1Oc2c(NC(=O)c3ccc(-c4nccs4)cc3)cccc2C(=O)N([C@@H](C)CO)C[C@H]1C,0,/,/,/,/,/,/
Cc1c(OCC(=O)N2C[C@H]3C[C@@H](C2)c2cccc(=O)n2C3)ccc2c3c(c(=O)oc12)CCCC3,-3,9,31*,15,17,+,+
CCCCC(=O)Nc1cccc(-c2nc3ncccc3o2)c1,/,-1,43*,-9,0,-1,-5
COc1ccc(-c2c(C)nc3c(-c4ccccn4)cnn3c2N)cc1,0,7,27*,6,24,68*,67*
COc1ccc(Oc2c(C)oc3c(CN4CCOCC4)c(O)ccc3c2=O)cc1,/,5,20,10,24,/,/
C[C@@H]1CN([C@@H](C)CO)C(=O)c2cc(NC(=O)CCCN(C)C)ccc2O[C@H]1CN(C)S(=O)(=O)c1cn(C)cn1,-4,/,/,/,/,/,/
C/C=C/c1ccc([C@H]2[C@@H](CO)N(C(C)=O)[C@@H]2CN(CCOC)C(C)=O)cc1,-2,/,/,/,/,/,/
O=c1c2c(nc3n1CCCCC3)-c1ccccc1CC21CCCCC1,/,-9,1,0,6,/,/
COc1cc2cc(CN(CCCO)S(=O)(=O)c3ccccc3)c(=O)[nH]c2cc1OC,/,4,55*,-3,37*,2,-2
Cc1cc(C)nc(-n2ncc3c2CC(c2ccccc2)CC3=O)n1 (stereo unspecified),1,-1,-1,-3,6,/,/
CC(=O)Nc1ccc(S(=O)(=O)NC(C)c2ccccc2)cc1 (stereo unspecified),0,5,31*,3,2,123*,95*
Cc1cn2nc(N)c3ccccc3c2n1,/,4,42*,9,1,+,+
c1ccc(-c2cn3c(n2)-c2ccccc2C3)cc1,7,5,48*,1,-1,132*,106*
COc1cccc(S(=O)(=O)Nc2ccc3c(c2)C(=O)N(C)C[C@H](OC)[C@H](C)CN(C(=O)Cc2cccnc2)[C@H](C)CO3)c1,0,/,/,/,/,/,/
Cc1c(C(=O)OCC(=O)N2CC(C)OC(C)C2)oc2ccc(Br)cc12 (stereo unspecified),/,15,-3,4,11,/,/
C[C@@H]1CN([C@H](C)CO)C(=O)Cc2cc(NC(=O)Nc3ccccc3)ccc2O[C@@H]1CN(C)S(=O)(=O)c1cn(C)cn1,0,/,/,/,/,/,/
CN(C)C(=O)C[C@@H]1CC[C@H]2[C@H](COc3ccc(NC(=O)c4cnccn4)cc3C(=O)N2C)O1,0,/,/,/,/,/,/
COc1ccc(/C=N\NC(=O)CCN2CCN(c3ccccc3)CC2)cc1OC,/,0,2,-1,24,/,/
Cc1ccc2nc3c(cc(C(=O)NCCN4CCOCC4)c(=N)n3CCCN3CCOCC3)c(=O)n2c1,/,-4,78*,/,5,61*,42*
SMILES,TcdB GH inh,Yp Topo-I inh,Mtb FBA inh,PrPC TRFRET,GDH-TPI counter-1,Mtb FBA inh conf,GDH-TPI counter-2
CCOc1ccc2oc(C(=O)OCC(=O)N3CCCC(C)C3)c(C)c2c1 (stereo unspecified),1,1,49*,-2,4,95*,78*
CNC[C@@H]1Oc2ccc(NC(=O)NC(C)C)cc2CC(=O)N([C@H](C)CO)C[C@H]1C,-1,/,/,/,/,/,/
COCCNC(=O)C1(C)Cc2c(-c3ccc(N(C)C)cc3)ccnc2O1 (stereo unspecified),-1,-3,32*,-6,15,128*,104*
CCCNc1cc(C)c(C#N)c2nc3ccccc3n12,/,-5,69*,4,14,55*,45*
Cc1c2cnccc2c(C)c2c1oc1ccccc12,1,7,43*,5,3,115*,94*
Cn1c2ccccc2c2c(C(=O)N3CCC4(CC3)OCCO4)cn(C3CCCCC3)c(=O)c21,/,25,15,2,0,/,/
CC1=NCCc2c1[nH]c1cc(O)ccc21,42*,-11,74*,-5,27,94*,48*
C[C@H]1CN([C@@H](C)CO)C(=O)c2cc(C3=CCCC3)cnc2O[C@H]1CN(C)C,1,/,/,/,/,/,/
COc1ccc2cc(C(=O)C3CCCN(C(=O)c4cc5nc(C)cc(C)n5n4)C3)ccc2c1 (stereo unspecified),1,15,75*,-10,6,97*,87*
CCOC(=O)CNC(=O)c1ccc2[nH]c3ccccc3c2c1,0,3,60*,-2,8,4,-4
CC(=O)Nc1ccccc1NS(=O)(=O)c1cccc([N+](=O)[O-])c1,0,-4,99*,-20,5,+,175*
COc1ccccc1N1CCN(CC(=O)c2ccc3ccn(C(C)=O)c3c2)CC1,/,-8,7,/,7,/,/
CS(=O)(=O)N1CC(=O)N2[C@@H](CO)[C@H](c3ccc(C#CC4CCCC4)cc3)[C@@H]2C1,1,/,/,/,/,/,/
CC(C)c1ccc(OCCCCN2CCCCC2)cc1,1,-1,98*,3,-1,130*,106*
O=C(Nc1cccc(Cl)c1)N1C[C@H]2[C@@H](c3ccccc31)[C@@H](CO)N2C(=O)C1CC1,1,/,/,/,/,/,/
COc1ccc2sc(C)cc(=O)c2c1,10,6,107*,-10,15,88*,52*
O=C(O)c1cc2nccc(-c3ccco3)n2n1,1,1,32*,-15,36*,122*,98*
CCOC(=O)c1c(C)oc2ccc(O)c(CN3CCCCC3)c12,0,-8,-2,1,-8,/,/
